# The list is not random: actives were taken first. Their share in the collection is about 7.4%.
# FLuc modulator = qHTS profiling assay for firefly luciferase inhibitor/activator using purifed enzyme and Km concentrations of substrates (counterscreen for miR-21 project) | AID 588342, 2011 | purified FLuc, Km substrates, luminescence inhibition | Potency, µM (series often up to 57.5 µM), for the others: at the highest dose activity change, negative = inhibition, actives largely listed as inhibitors | 360,000 compounds, 6.9% hits | Luciferin 4-monooxygenase (Photinus pyralis), P08659;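 also: plate controls were vehicle for no effect and reference inhibitor for full effect; nearly all actives have a fitted effect of over 55% in size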
# Target sequence (P08659 whole entry, looked up): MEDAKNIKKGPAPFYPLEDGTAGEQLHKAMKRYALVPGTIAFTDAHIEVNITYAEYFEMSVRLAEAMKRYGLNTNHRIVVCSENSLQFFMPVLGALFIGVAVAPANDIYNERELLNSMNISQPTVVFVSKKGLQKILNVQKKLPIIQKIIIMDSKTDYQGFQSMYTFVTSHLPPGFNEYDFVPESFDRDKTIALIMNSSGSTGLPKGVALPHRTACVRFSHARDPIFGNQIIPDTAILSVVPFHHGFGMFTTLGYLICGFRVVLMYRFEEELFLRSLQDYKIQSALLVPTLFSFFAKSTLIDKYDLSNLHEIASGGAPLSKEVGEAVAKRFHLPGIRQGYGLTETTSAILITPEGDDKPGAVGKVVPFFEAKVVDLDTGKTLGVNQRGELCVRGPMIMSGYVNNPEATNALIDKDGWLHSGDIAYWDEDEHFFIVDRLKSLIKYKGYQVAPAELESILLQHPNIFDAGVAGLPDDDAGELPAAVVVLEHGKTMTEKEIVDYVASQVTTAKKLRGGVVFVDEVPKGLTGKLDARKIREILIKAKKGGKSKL
#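 Purified P. pyralis luciferase (10nM final) with 10uM D-luciferin and 10uM ATP (Km levels) in 50mM Tris acetate pH 7.5, 10mM Mg acetate, 0.01% Tween-20, 0.05% BSA; qHTS 6-point titration, ~60 µM downward; luminescence read.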
# Rab9 promoter act = qHTS Assay for Rab9 Promoter Activators | Potency, µM (titrated, usually from 9.22 µM), for inactives: top-dose activation, negative = inhibition, most hits filed as activators | 320,000 compounds, 2.8% hits | Huh7 Rab9 promoter-luciferase reporter, luminescence, 24 h; also: % of control where 0% means no effect; nearly all actives have a fitted effect of over 60% in size
#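 Huh7 cells stably carrying Rab9 promoter–luciferase reporter, plated 1500 cells/well, compound added after 2 h and incubated 24 h at 37 °C; luciferase luminescence then read after 10 min with detection reagent.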
# ELG1 genotoxic = qHTS screen for small molecules that induce genotoxicity in human embryonic kidney (HEK293T) cells expressing luciferase-tagged ELG1 | Potency, µM (series often up to 46 µM), for the others: at the top dose activity change, positive = activation, most hits filed as activators | HEK293T ELG1-luciferase reporter, luminescence, 16 h | 330,000 compounds, 1.3% hits; also: % of control where 0% means no effect; nearly all actives have a fitted effect of over 60% in size
#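 DMSO vehicle served as control against compound-treated ELG1-luciferase HEK293T cells; exposure lasted 16 hr at 37 °C and 5% CO2, followed by ONE-Glo luminescence detection after 30 min.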
# NPC1 prom act = qHTS Assay for NPC1 Promoter Activators; Huh7 NPC1 promoter luciferase reporter, 24 h; Potency, µM (titrated, usually from 9.22 µM), for the others: top-dose activation, most hits filed as activators; 320,000 compounds, 2.4% hits; also: % of control where 0% means no effect; nearly all actives have a fitted effect of over 60% in size
#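 Huh7 reporter cells (NPC1 promoter driving luciferase) are dosed with compound for 24 h at 37 °C, 5% CO2; luciferase detection reagent is then added and luminescence measured after 10 min at ambient temperature.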
# SMN2 splice up = qHTS Assay for Enhancers of SMN2 Splice Variant Expression; HEK293 SMN2-luciferase splicing reporter, luminescence, 30-36 h; Potency, µM (doses to about 46.1 µM), inactives show at the top dose activity change, positive = activation, usual class: activators; 210,000 compounds, 2.8% hits; AID 1458, 2008; also: % of control where 0% means no effect; nearly all actives have a fitted effect of over 55% in size
#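 qHTS luciferase splicing reporter: luminescence rises when SMN2 exon 7 is included in transfected HEK293 cells. Compound exposure lasted 30-36 h at 37C, with 4.5 mM final sodium butyrate as control, followed by a ONE-Glo read.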
# The depositor's hits bear a star; ? = inconclusive; . = no result given; [ ] = remark or other dose. Calls follow the shape of the dose curve; as a rule, active = well fitted curve in the direction sought with a large enough effect; inconclusive = small, poorly fitted or top-dose-only effect, or another doubt; inactive = no such curve, though single readings can be large; an effect the other way counts as inactive or inconclusive. Potency is read from the fitted curve at half-maximal effect.
SMILES,FLuc modulator,Rab9 promoter act,ELG1 genotoxic,NPC1 prom act,SMN2 splice up
O=C(Nc1ccnn1C1CCN(C2CCCC2)CC1)c1ccccc1,-2%,-1%,0%,-5%,.
CC(=O)Nc1cccc(Oc2ccc([N+](=O)[O-])cc2Cl)c1,24µM*,17%,14%,0%,9%
Cc1nn(CCCC(=O)NC2CCC(C)CC2)c(=O)c2nn(-c3ccccc3)c(C)c12 (stereo not drawn),-1%,-3%,-2%,-3%,.
CCOC(=O)C1=C(C2=CCCCC2)c2ccc(OC)cc2N(S(=O)(=O)C(F)(F)F)C1C(=O)OCC (stereo not drawn),.,.,1%,.,.
S=C(Nc1ccccc1)Nc1ccc(OCc2ccccc2)cc1,3%,7%,1%,-3%,-11%
Cc1ccc(/C=C2\Oc3cc(OCC(=O)NN)ccc3C2=O)o1,2.1µM*,-5%,0%,1%,.
O=C(c1ccccc1Cl)N1CCN(S(=O)(=O)c2cccs2)CC1,1%,7%,2%,1%,.
Cc1cc(C(=O)c2cnc(/N=C/N(C)C)s2)cc(C)c1O,-9%,1%,?,-4%,11%
CC(C)(O)C#Cc1ccc([C@@H]2C[C@H]3CN(c4ccccc4)C(=O)[C@]34CCCN24)s1,3%,-32%,-3%,-37%,?
CCOc1nc(C)ccc1-c1noc(-c2ccccc2OC)n1,24µM*,7%,2%,9%,-8%
CSc1nc(-c2ccc(Cl)cc2)c(C#N)c(=O)n1C,0%,-7%,-2%,-8%,-24%
Cc1cccc(-n2ncc3c(NC(C)C)ncnc32)c1,2.4µM*,0.89µM*,2.6µM*,3.2µM*,3.5µM*
COc1cc(OC)cc(C(=O)N[C@H](C(=O)OCC(=O)c2ccc(F)cc2)C(C)C)c1,11µM*,2%,1%,-4%,-1%
COc1cccc(NC(=O)CSc2nnc(C)s2)c1,5%,-4%,12%,0%,?
O=C(Nc1cccc(C(F)(F)F)c1)c1cc(-c2ccc(Cl)cc2)on1,4%,.,.,.,-9%
Cc1nn2cc(-c3cccc(Cl)c3)cnc2c1Br,?,2%,?,-10%,?
COc1cccc(Nc2nc(N)nc(CCl)n2)c1,21µM*,-50%,-7%,-41%,.
O=C(Nc1ccc(F)cc1)c1ncn(-c2ccccc2)n1,11µM*,.,.,.,14µM*
CCCc1ccc(OCc2ccc(C(=O)O)o2)c(OC)c1,4.8µM*,0.32µM*,?,0.45µM*,2.5µM*
Cc1ccc(-c2nc(-c3cccnc3)no2)c(C)c1,?,1.8µM*,5.2µM*,2µM*,16µM*
Clc1ccc(Cc2nc(-c3ccncc3)no2)cc1,-13%,5%,7%,-3%,.
N/C(=N\OC(=O)c1ccc([N+](=O)[O-])cc1Cl)c1ccccn1,0.12µM*,0.32µM*,0.33µM*,?,.
Cc1ccc2occ(-c3cc(-c4ccc(Cl)cc4)nc4c3COc3ccccc3-4)c(=O)c2c1,-4%,.,.,.,-13%
CCSc1ncnc2c1sc1nc3c(cc12)COC(C)(C)C3,2.7µM*,2.8µM*,?,3.5µM*,13µM*
Cc1cccc(C(=O)Nc2nnc(SCC(=O)Nc3ccc4c(c3)oc3ccccc34)s2)c1,?,11%,13%,13%,28%
SMILES,FLuc modulator,Rab9 promoter act,ELG1 genotoxic,NPC1 prom act,SMN2 splice up
O=C1CCCc2[nH]c(=O)c(-c3nc(-c4cccc([N+](=O)[O-])c4)cs3)cc21,-1%,.,.,.,-20%
COc1cc(/C=N/Nc2ccc(Cl)c(C(=O)O)c2)ccc1OC(=O)c1ccccc1F,17µM*,24%,14%,?,.
COC(=O)CSc1nc2ccc(C)cc2cc1C#N,?,0.79µM*,?,3.5µM*,2.8µM*
CC(=O)Nc1ccc(NC(=O)C(C)OC(=O)/C(C#N)=C/c2ccc(N(C)C)cc2)cc1 (stereo not drawn),9.5µM*,?,18µM*,28%,.
CC(=O)Nc1cccc(NC(=O)Cc2cccs2)c1,0%,1%,-2%,0%,.
COc1cc(NC(=O)c2noc3c2CCC3)c(OC)cc1Cl,7%,0%,6%,7%,?
N#CCSc1ccc(-c2nc3ccccc3[nH]2)cn1,12µM*,?,?,?,?
CCNC(=S)N/N=C/c1ccc(OCC(=O)Nc2ccc(OC)cc2)c(OC)c1,6%,-2%,-3%,-1%,-13%
O=C1CCC(C(=O)Nc2ccc(Cl)cc2)N1 (stereo not drawn),7%,9%,2%,-3%,.
CCCCCn1c(=O)[nH]c2cc(C(=O)Nc3ccc(F)c(F)c3)ccc2c1=O,-1%,.,.,.,4%
COc1ccc(Oc2ncc3nc(CCc4ccccc4)c(=O)n(CCC#N)c3n2)cc1,.,.,.,.,-21%
Cc1ccc(O)c(CNc2cccc(C)n2)c1,-23%,4%,1%,2%,.
CC(C)CC(=O)Nc1ccc2nn(-c3ccccc3)nc2c1,2.7µM*,1.6µM*,?,1.6µM*,6.3µM*
Cc1cccc(CNc2ncnc3ccc(-c4c(C)noc4C)cc23)c1,.,.,.,.,5.6µM*
CC(=O)CSc1nc2ccccc2o1,-16%,19%,?,5%,3%
C=CCN1C(=O)/C(=C2\SC(N3CCOCC3)=NC2=O)c2cc(Br)ccc21,-14%,-3%,-6%,-1%,11%
COc1cc2c(cc1OC)C(c1ccc(-c3ccc(Cl)cc3Cl)o1)=NCC2,15µM*,-4%,-13%,-8%,-20%
Cc1cccc(C(=O)Nc2cccc(OCc3cc(=O)n4cc(C)sc4n3)c2)c1,-9%,.,.,.,-3%
CCc1ccc(NC(=O)c2ccc3nc(N)sc3c2)cc1,12µM*,?,?,?,?
O=C(/C=C\c1ccco1)Nc1cc([N+](=O)[O-])ccc1F,4%,-27%,?,-11%,-12%
O=C(CSc1nnc(NC(=O)c2c(F)cccc2F)s1)Nc1ccccc1F,?,23%,15%,4%,.
COc1ccc(C(=O)c2cc3c(cc2[N+](=O)[O-])OCCO3)cc1,-1%,1%,4%,-1%,.
N#Cc1cc2c(nc1SCC(=O)Nc1nccs1)CCCCC2,0.67µM*,0.28µM*,0.12µM*,0.28µM*,1µM*
